24 molecules from PubChem BioAssay (NCATS) can be followed below.

Inconclusive results are not listed. Where a call stands in place of a potency, no number is given. The source made the active and inactive calls. The call rests on the fitted dose curve; in most records, active means well fitted inhibition curve with a large enough effect; inconclusive means small, poorly fitted or top-dose-only effect; inactive means no such curve, though single readings can be large or run the other way.

This experiment has as its target Retinaldehyde dehydrogenase 3 (Homo sapiens) (UniProt P47895). Briefly: qHTS for Inhibitors of the Aldehyde Dehydrogenase Family (ALDH1A3) Primary screen (AID 2061315). The following applies: ALDH inhibition qHTS; series mostly up to 56 µM. In general terms: qHTS replaces the single test concentration by a dilution series.
On to `COC1/C=C/C(C)(O)C(SCC(N)C(=O)O)CC(=O)OC(C)C(C)CC/C=C/1C` (centres undefined), for which the Potency result was “inactive”.

Consider `CC(=O)N[C@H]1[C@H](O[C@H]2CC[C@]3(C)C4CC=C5[C@@H]6CC(C)(C)CC[C@]6(C(=O)O)[C@H](O)C[C@@]5(C)[C@]4(C)CC[C@H]3C2(C)C)O[C@H](CO)[C@@H](O)[C@@H]1O` (some centres undefined), for which the Potency entry is “inactive”. As to `CC(=O)OC(CSC1CCC(=O)OC(C)CCC(=O)C1)C(=O)O` (centres undefined), the Potency entry was “inactive”. In the case of `C[C@@H]1O[C@@H](O[C@@H]2[C@@H](O)[C@H](O[C@H]3[C@H](O[C@H]4CC[C@@]5(C)C(CC[C@]6(C)C5CC=C5[C@@H]7CC(C)(C)CC[C@]7(C(=O)O[C@@H]7O[C@H](CO)[C@@H](O)[C@H](O)[C@H]7O[C@@H]7O[C@@H](C)[C@H](O[C@@H]8O[C@@H](C)[C@H](O)[C@@H](O)[C@H]8O)[C@@H](O)[C@H]7O)CC[C@]56C)[C@@]4(C)CO)O[C@H](C(=O)O)[C@@H](O)[C@@H]3O)O[C@H](CO)[C@H]2O)[C@H](O)[C@H](O)[C@H]1O` (some centres undefined), the activity change, negative = inhibition was -3.36% [at 11.2 µM] (inactive).

With `C=CC/C=C\C/C=C\CCCCCCCc1cccc(O)c1C(=O)O`, the Potency entry is “inactive”. Turning to `COc1ccccc1NC(=O)OCC1CCN(C(=O)OC(C)(C)C)CC1`, the Potency entry is “inactive”. With `C=C1CC/C=C(/CO)C(=O)C[C@@H]2[C@@H]1C[C@@]2(C)COC(C)=O`, the Potency result was “inactive”. For `C[C@@H]1CC[C@]2(C)C3(C)CC[C@@]2(OC3=O)[C@@]12C[C@H](c1ccoc1)OC2=O`, the Potency result was “inactive”. `Clc1ccc(CN[C@H]2CCN(c3ncc(Br)cn3)C2)c(Cl)c1`: the Potency entry was “inactive”. As to `CC1(C)CC[C@]2(C(=O)O)CC[C@]3(C)C(=CCC4[C@@]5(C)C[C@H](O)[C@H](O[C@@H]6O[C@H](CO)[C@@H](O)[C@H](O)[C@H]6O)[C@@](C)(CO)C5[C@H](O)C[C@]43C)[C@@H]2C1` (some centres undefined), the Potency result is “inactive”. With `CC(=O)OC1C(O)CC2(C)C(CCC(C)C23Cc2c(O)cc(CO)c(C=O)c2O3)C1(C)C` (centres undefined), the Potency entry was “inactive”. In the case of `COc1ccc(CCO[C@@H]2O[C@H](CO[C@@H]3OC[C@H](O)[C@H](O)[C@H]3O)[C@@H](O)[C@H](O)[C@H]2O)cc1`, the Potency entry is “inactive”. On to `Cn1ncnc1[C@@H]1c2n[nH]c(=O)c3cc(F)cc(c23)N[C@H]1c1ccc(F)cc1`, for which the Potency result is “inactive”. Consider `C[C@H](CN1CCCC1)C(=O)c1ccc(C(F)(F)F)cc1`, for which the Potency entry was “inactive”.

Regarding `CC1=C(CC/C(C)=C/C(=O)O)[C@@]2(C)CCCC(C)(C)C2CC1=O` (some centres undefined), the Potency result was “inactive”. For `CC(=O)O[C@@H]1[C@H](O)[C@@H](O[C@@H]2O[C@@H](C)[C@H](O[C@@H]3OC[C@@H](O)[C@H](O[C@@H]4OC[C@@H](O)[C@H](O)[C@H]4O)[C@H]3O)[C@@H](O[C@@H]3O[C@H](CO)[C@@H](O)[C@H](O)[C@H]3O)[C@H]2O)[C@H](OC(=O)[C@]23CCC(C)(C)C[C@H]2C2=CCC4[C@@]5(C)CC[C@H](O[C@@H]6O[C@H](C(=O)O)[C@@H](O)[C@H](O[C@@H]7OC[C@@H](O)[C@H](O)[C@H]7O)[C@H]6O[C@@H]6O[C@H](CO)[C@H](O)[C@H](O)[C@H]6O)[C@@](C)(C=O)C5CC[C@@]4(C)[C@]2(C)CC3)O[C@@H]1C` (some centres undefined), the activity change, negative = inhibition is -8.36% [at 11.2 µM] (inactive). Turning to `C=C1CCC2C(C)(C)C(O)CCC2(C)C1CCC(C)CCOC(=O)CCC(=O)O` (centres undefined), the Potency entry is “inactive”. For `C/C(=C\CC[C@@H](C)[C@H]1CC(O)[C@@]2(C)C3CC[C@H]4C(C)(C)[C@@H](OC5OCC(O)C(O)C5OC5OC(CO)C(O)C(O)C5O)CC[C@@]45C[C@@]35CC(O)[C@]12C)C(=O)O` (some centres undefined), the Potency entry was “inactive”.

As for `C/C=C/[C@@H]1C=C[C@@H]2C[C@H](C)CC[C@H]2[C@]1(C)/C(O)=C1/C(=O)[C@@H](CO)N(C)C1=O`, the Potency result is “inactive”. Turning to `CCOc1cc(CNC2CCCC2)cc(Cl)c1OCc1ccc(Cl)cc1`, the Potency result is “inactive”.

`C[C@]12CCC[C@](C)(C(=O)O)C1CCC13C=C(CO)C(CCC12)C3` (some centres undefined): the Potency result is “inactive”. As for `Cc1ccc(OC[C@H](O)[C@H](C)NC(C)C)c2c1CCC2`, the Potency result was “inactive”.

`O=C1NCc2nc3ccccc3c(=O)n2C1Cc1c[nH]c2ccccc12` (centres undefined): the Potency entry is “inactive”.

Consider `CC(C)=CCC[C@](C)(O)[C@H]1CC[C@]2(C)[C@@H]1[C@H](O)CC1[C@@]3(C)CC[C@H](O)C(C)(C)[C@@H]3[C@@H](O[C@@H]3O[C@H](CO)[C@@H](O)[C@H](O)[C@H]3O[C@@H]3O[C@H](CO)[C@@H](O)[C@H](O)[C@H]3O)C[C@]12C` (some centres undefined), for which the Potency result was “inactive”.
